Assay outcomes from PubChem BioAssay.
ELG1 repair inh: qHTS screen for small molecules that inhibit ELG1-dependent DNA repair in human embryonic kidney (HEK293T) cells expressing luciferase-tagged ELG1; HEK293T ELG1-luciferase reporter, luminescence, 16 h; DNA damage induced by 5-fluorouridine; actives 2.3% (n = 330,000); Potency, µM (highest dose often 46.1 µM), for inactives: at the highest dose activity change, negative = inhibition, most hits filed as inhibitors; further: on the % scale 0 is the no-effect control and ±100 the full control effect; nearly all actives have a fitted effect of over 55% in size
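Reporter activity after DNA damage by 5-fluorouridine is monitored. Compound-treated cells incubate 16 hr at 37 °C, then ONE-Glo is added for 30 min before luminescence reading.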
A549 viability: Nrf2 qHTS screen for inhibitors: counterscreen for cytotoxicity | A549 ARE-Fluc cells, CellTiter-Fluor viability, 18-24 h | Potency, µM (top dose mostly 46 µM), for the others: top-dose activity change, negative = cytotoxicity, most hits filed as inhibitors | actives 0.16% (n = 390,000) | AID 504648, 2011; further: on the % scale 0 is the no-effect control and ±100 the full control effect
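Cytotoxicity counterscreen: CellTiter-Fluor fluorescence was measured in A549 ARE_Fluc cells after 18-24 h of compound exposure in a concentration series. The subsequent BugLite luminescent read reports ARE-luciferase activity.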
Nrf2 inh: Nrf2 qHTS screen for inhibitors | actives 2.1% (n = 360,000) | Potency, µM (top dose mostly 46 µM), for the others: top-dose activity change, negative = inhibition, actives largely listed as inhibitors | A549 ARE-Fluc reporter, luciferase luminescence, 18-24 h; further: on the % scale 0 is the no-effect control and ±100 the full control effect; nearly all actives have a fitted effect of over 60% in size
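A549 ARE_Fluc cells, 5000/well, 5% FBS OPTI-MEM; compounds in dose-response, 18-24 h at 37 °C/5% CO2; CellTiter-Fluor viability read (Ex 405/Em 525), then BugLite luciferase luminescence = Nrf2 activity.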
Nrf2 ARE act: qHTS of Nrf2 Activators | AREc32 ARE-luciferase reporter (MCF7-derived line), luminescence, 24 h | Potency, µM (titrated, usually from 46.1 µM), without a hit: at the top dose activation, hits mostly activators | actives 0.31% (n = 410,000); further: % of control where 0% means no effect; nearly all actives have a fitted effect of over 65% in size
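AREc32_Fluc, 1000 cells/well, OPTI-MEM + 5% FBS, o/n 37 deg C 5% CO2; 23 nL cpd by pin tool, 24 hr; Steady-Glo 30 min RT, luminescence.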
Starred values were filed as active, the others as inactive; ? = inconclusive; . = no result given. Hits are enriched below; roughly 3.7% of the tested compounds scored in any of these assays. The call rests on the fitted dose curve; in most records, active means well fitted curve in the direction sought with a large enough effect; inconclusive means small, poorly fitted or top-dose-only effect, or another doubt; inactive means no such curve, though single readings can be large; an effect the other way counts as inactive or inconclusive. Potency means the concentration at half of the fitted maximal effect.

SMILES | ELG1 repair inh | A549 viability | Nrf2 inh | Nrf2 ARE act
Cn1c(=O)[nH]c(=O)c2c1nc([N+](=O)[O-])n2Cc1ccccc1 | 15µM* | ? | 23µM* | ?
COc1cccc(C(=O)Nc2cc(NC(=O)c3cccs3)ccc2C)c1OC | 16µM* | ? | ? | 0%
Cc1nc2sccn2c1-c1csc(NCc2ccccc2)n1 | -19% | -14% | 8.2µM* | 7%
COc1ccccc1NS(=O)(=O)c1cc(NC(=O)Nc2ccccc2)ccc1N1CCCCC1 | ? | -8% | -18% | 2%
O=C(Nc1ccc(N2CCCCC2)c(S(=O)(=O)Nc2ccccc2Cl)c1)c1cccnc1 | 18µM* | -5% | ? | 0%
COc1ccc2[nH]c3c(c2c1)CCN1C(=O)C(CC(=O)NCC24CC5CC(CC(C5)C2)C4)C[C@H](C(=O)N2CCOCC2)[C@@]31CCC1CCCC1 (stereo not given in full) | -16% | -20% | 21µM* | -1%
O=C(NCCc1ccccc1)c1ccc(NC(=O)c2cccnc2)cc1 | 13% | 2% | -7% | 0%
CCN(Cc1nc2ccccc2c(=O)[nH]1)C(=O)COc1ccccc1Cc1ccccc1 | -13% | -15% | 16µM* | 1%
O=C1c2cccc(NCCCNCCO)c2C(=O)c2cccc(NCCCNCCO)c21 | . | 18µM* | ? | -1%
Cc1ccc(C(=O)c2ccc([N+](=O)[O-])cc2)cc1 | 20% | 3% | -8% | 0%
N#Cc1ccc(CSc2ccc(S(=O)(=O)N3CCCCCC3)cn2)cc1 | ? | -1% | ? | 0%
COc1ccc(-n2c(-c3ccccc3)nc(=S)c3c2CCCC3)cc1 | 7% | 0% | . | 0%
O=C(NCc1cccc(Cl)c1)c1cc(COc2ccc3ncccc3c2)on1 | ? | -26% | 10µM* | 4%
CCCC(c1nnnn1CC1CCCO1)N1CCN(c2cc(Cl)ccc2C)CC1 (stereo not given) | -16% | ? | 26µM* | 3%
Cc1ccc2c(CN3CCN(Cc4ccc5c(c4)OCO5)CC3)cc(=O)oc2c1C | ? | 16% | 3% | 0%
CCOc1cc(C(=S)N2CCOCC2)ccc1OS(=O)(=O)c1ccccc1[N+](=O)[O-] | ? | -11% | -6% | ?
Cc1ccc(NC(=O)C(Cc2ccccc2)n2cccc2)c(C)c1 (stereo not given) | . | 11% | -2% | 3%
CCOC(=O)c1cnc2c(OC)cccc2c1N1CCN(c2ccccc2OC)CC1 | 10µM* | -6% | ? | 4%
CCOCCCNC(=O)c1[nH]c2cc(OC)ccc2c1Sc1ccccc1 | . | -24% | 26µM* | 0%
CC(C)(C)[C@H]1COC(=O)[C@H](NC(=O)OCC2c3ccccc3-c3ccccc32)C/C=C\C[C@@H](CC(=O)N(CCO)Cc2ccccc2)C(=O)N1 | 10µM* | -16% | 24% | 2%
Nn1c(Nc2ccccc2)nc2sc3c(c2c1=O)CCC3 | ? | -13% | 16µM* | 4%
COc1cc(-c2nnc(COC(=O)CSc3cc(C)c4ccccc4n3)o2)cc(OC)c1OC | ? | -3% | -1% | 0%
CCOc1ccc(CN(C)C(C)C(=O)Nc2ccc([N+](=O)[O-])cc2Cl)cc1OC (stereo not given) | 15µM* | -1% | 2% | 1%
CCc1nnc(NC(=O)c2nc(S(=O)(=O)Cc3ccccc3)ncc2Cl)s1 | ? | ? | -114% | 14µM*
O=C(CCl)N(c1ccccc1)c1ccccc1 | 21µM* | -2% | -7% | -2%
SMILES | ELG1 repair inh | A549 viability | Nrf2 inh | Nrf2 ARE act
COc1ccc(-c2csc(NC(=O)c3ccc(OCC(=O)N4CCOCC4)c(OC)c3)n2)cc1 | 16µM* | -14% | ? | 2%
CCN(CC)C(=O)[C@H]1C[C@H](CC(=O)NCC23CC4CC(CC(C4)C2)C3)C(=O)N2CCc3c([nH]c4ccc(Cl)cc34)[C@]12C | ? | -23% | 23µM* | 0%
COc1cc(C)c(N(C(C)=O)c2ccccc2)c(C)c1 | ? | 1% | . | -2%
Cc1cc(C)cc(OCC(=O)OCC(=O)N(CC(C)C)c2c(N)n(Cc3ccccc3)c(=O)[nH]c2=O)c1 | 12% | -4% | -5% | 2%
Cn1c(NCc2ccccc2)nc2c1c(=O)n(Cc1ccccc1)c(=O)n2C | ? | 2% | 1% | 0%
CCN(CC)Cc1c(NC(=O)c2ccc(OC)cc2)sc2c1CCCC2 | . | -10% | ? | 17%
Cc1ccc(-c2onc3ccc(C(=O)/C=C/N(C)C)cc23)cc1 | -26% | -3% | 10% | -1%
Cc1ccc(NC(=O)CSc2nnc(-c3ccncc3)n2C)cc1S(=O)(=O)N1CCOCC1 | -3% | 8% | 5% | 0%
CCOc1ccccc1CN1CCc2nc(N3CCN(c4ccccc4F)CC3)ncc2C1 | . | -20% | . | 4%
CC(C)Cn1c(N)c(C(=O)COC(=O)c2ccccc2C(=O)c2ccccc2)c(=O)n(C)c1=O | 16µM* | -28% | 13µM* | 0%
Cn1c(=O)c2c(nc(N3CCN(Cc4ccccc4)CC3)n2CCCc2ccccc2)n(C)c1=O | 12µM* | -8% | -22% | 0%
O=C(C1=C[C@@H](c2csc3ccccc23)C[C@@H](OCc2ccc(CO)cc2)O1)N1CCN(Cc2ccccc2)CC1 | ? | -15% | 16µM* | 6%
CCCn1c(N/N=C\C=C\c2ccccc2)nc2c1c(=O)[nH]c(=O)n2C | ? | 0% | 9.2µM* | 10%
C=CCn1c(SCC(=O)O)nc2sc(CC)cc2c1=O | 8% | -5% | -2% | 0%
CCOc1ccccc1CNCc1c(C(=O)O)n(Cc2ccc(F)cc2)c2cc(C)ccc12 | . | 18µM* | ? | 0%
CN(C)c1ccc(C=c2c3ccccc3n3c2cc(-c2ccccc2)[n+]3C)cc1 | . | 16µM* | 5.8µM* | 0%
CCOc1ccc(CNC(=O)Cn2c(=O)c3cccn3c3ccccc32)cc1 | -2% | -14% | 16µM* | 0%
Cc1cc2c(s1)c1cnn(Cc3ccc(Cl)cc3)c(=O)c1n2C | . | -6% | 3% | .
CN(C(=O)c1cc(S(=O)(=O)N2CCOCC2)cs1)c1ccccc1 | 4% | -16% | 3% | 0%
CC(CC(=O)c1ccccc1)=NCCCN=C(C)CC(=O)c1ccccc1 | . | . | . | 4%
Clc1nnc(N/N=C/c2ccccc2)c2ccccc12 | ? | 0% | ? | ?
CCn1c(SCC(=O)c2[nH]c(C)c(C(C)=O)c2C)nnc1-c1cccs1 | ? | -3% | ? | 5%
CN(C)/C=C/C(=O)c1ccc2noc(-c3ccc(F)cc3)c2c1 | 8.2µM* | 2% | -14% | 4%
CCOC(=O)Cc1ccc(NC(=O)N2CCc3c(sc4c3CCCC4)C2c2ccc(F)cc2)cc1 (stereo not given) | . | 8% | . | 4%
CCOc1cccc(/C=N/NC(=O)c2cc(C3CC3)[nH]n2)c1O | 2.6µM* | -3% | -1% | -2%
